# Laboratory results as given in ChEMBL document CHEMBL3988442, “University of Dundee, Small-Polar-MMV Screening Library” (2021).
# Hit rate of the full screen: of about 48,000 compounds, about 13,000 (27%) showed an effect of 50% or more. The list shows a part of the results.
# Tested on: Wolbachia pipientis
# Assay: Anti-Wolbachia Cell-Based Screen
# Assay type: functional
# Design: scale not given: in the data most compounds retested in dose-response had high values
# Details: 5 µM
row,Structure (SMILES),Percent Effect [%]
1,O=C(c1c(F)cccc1Br)N1CCCOCC1,-0.116
2,Cc1cnc(CNC(=O)[C@@]23CCO[C@@H]2CCN(C2CCCC2)C3)cn1.O=C(O)C(F)(F)F,116.3
3,N#Cc1ccccc1C(=O)N1CCC2(CC(=O)NC2=O)C1 (stereo not given),-23.72
4,CC(C)[C@@H]1CN(C(=O)C2(c3ccccc3)CC2)C[C@H]1C(=O)O,6.034
5,Cc1nn(C)c(Cl)c1C1CCCN1CC(=O)NCc1ccco1 (stereo not given),93.09
6,Cc1ccc(S(=O)(=O)N2C[C@H](C3CC3)[C@@H](N)C2)cc1F,-0.3318
7,COC(=O)[C@@H]1Cc2[nH]cnc2CN1Cc1cc2ccccc2o1,9.178
8,CCc1ccc(C2NCCc3cc4c(cc32)OCCO4)cc1 (stereo not given),132.5
9,CCN(CC(=O)NC(C)C)C(=O)C(C)(C)c1ccc2c(c1)OCCO2,-2.563
10,CNC(=O)[C@H]1C[C@@H]2CN(Cc3csc(C)n3)C[C@@H]2N1S(C)(=O)=O.O=C(O)C(F)(F)F,110
11,Cc1ccc(S(=O)(=O)NC(=O)C2(c3ccccc3)CCC2)c(C)c1,104.1
12,Cc1noc(C)c1CCC(=O)NC(C)c1nnc2n1CCC2 (stereo not given),-11.45
13,COc1cccc(OC)c1CN1CCC2(CC(Nc3ccncn3)C2)C1 (stereo not given),4.398
14,O=C([C@H]1C[C@H]2[C@H](CCN2Cc2cccs2)O1)N1CCOCC1,91.43
15,COCCN1CCC(Cc2cnc(-c3ccccc3C(=O)O)cn2)CC1,103.8
16,O=C(CN1CCCC1c1nc2cc(F)ccc2[nH]1)NCc1ccccn1 (stereo not given),-7.361
17,CC(C)NC(=O)NC(=O)C(C)N1CCN(C2CCN(C(C)C)CC2)CC1 (stereo not given),-25.53
18,O=C(COC1CCCC1)N1CCCN(c2ncccn2)CC1,-14.8
19,O=C(CSc1ccccc1)N1CCc2c(ncnc2N2CCOCC2)C1,3.982
20,CC(=O)N1CCN(Cc2ccc(C)o2)CC2(CC(=O)N(C)C2)C1.O=C(O)C(F)(F)F (stereo not given),88.46
21,CCOc1ccccc1C(CC(=O)Nc1ccccc1F)NC(C)=O (stereo not given),-7.406
22,Cc1cccc(-c2nc(C)nn2CN2CCN(S(C)(=O)=O)CC2)c1,-9.044
23,Cc1cnn(C2CN(CC(=O)NCc3ccccn3)C2)c1,0.4192
24,CN1CCC(Cc2noc(CCc3nc4ccccc4nc3O)n2)CC1,-2.649
25,Cc1nc(-c2ccc(CNS(=O)(=O)N(C)C)cc2)ccc1C(N)=O,115

row,Structure (SMILES),Percent Effect [%]
1,O=C(Nc1nnc(C2CC2)s1)NC1CCN(Cc2ccccc2)C1 (stereo not given),-1.377
2,Cc1ccc(NCCCNC(=O)C2CCCN(Cc3ccco3)C2)nc1 (stereo not given),-3.633
3,Cn1cnc2c1CCN(Cc1nc(-c3ccco3)no1)C2,-0.7314
4,Cc1ncsc1C(=O)NCc1ccc(-c2n[nH]cc2C(=O)N(C)C)cc1,72.18
5,Cc1nc(CN2CCN(C(=O)COCc3ccccc3)CC2)no1,3.654
6,CN(C)Cc1noc2c1CN(Cc1ccsc1)CC2.O=C(O)C(F)(F)F.O=C(O)C(F)(F)F,-7.7
7,COCCN(C)C(=O)c1nc2c(s1)CCCN2C(=O)C1CC1,11.31
8,OC1(CN2CCCC2)CCCN(Cc2c[nH]c(CC3CCCC3)n2)C1 (stereo not given),-7.473
9,COc1ccc(-c2cc(C3CCNCC3)ccn2)cc1.Cl,126.8
10,COCCC(=O)N1CCCC1c1cccc(C)c1C (stereo not given),3.518
11,O=C(O)c1csc(S(=O)(=O)N2CCN(Cc3c(F)cccc3Cl)CC2)c1,1.307
12,O=C(NCCNc1ncccn1)C1CCN(C(=O)C2CC2)CC1,7.876
13,O=C(O)C(F)(F)F.O=C(c1ccco1)N1CCOC2(COCCN(c3ncccn3)C2)C1 (stereo not given),-16.99
14,COc1ccc(CN2CCC(O)(CN3CCCCC3)C2)c(C)c1 (stereo not given),1.46
15,O=C(NCc1cn2c(n1)CN(Cc1nccs1)CC2)C1CCC1.O=C(O)C(F)(F)F,-3.871
16,CCc1cnc2c(c1Nc1ccncc1)c(=O)n(C)c(=O)n2C,1.173
17,CN(C)CCO[C@H]1CN(Cc2ccco2)[C@@H]2COC[C@H]12.O=C(O)C(F)(F)F.O=C(O)C(F)(F)F,94.89
18,COc1ccc2c(c1)OCC(CNC(=O)c1ccc(=O)n(C)c1)C2 (stereo not given),0.3526
19,CCOC(=O)N1CCC(C(=O)Nc2nnc(C(F)(F)F)[nH]2)CC1,5.698
20,O=C(O)C(F)(F)F.O=C(c1cnccn1)N1CCCC2(COCCN(CC3CC3)C2)C1 (stereo not given),-6.241
21,Cn1cnnc1C1CCN(C(=O)CCCOc2ccccc2F)CC1,-1.592
22,Cc1nc(C)c(S(=O)(=O)NC(=O)c2sccc2C)s1,101.5
23,Cc1ccc(C(=O)N2C[C@@H](C(=O)O)[C@H](c3ccncc3)C2)cc1F,1.77
24,CNC(=O)CN(C)C(=O)c1ccc(-c2nc(C)cs2)cc1,115.5
25,Cc1ccc(N2CCCC(N(C)c3ncnc4c3CCC4)C2)nn1 (stereo not given),40.92
